This note sets out measurements from PubChem BioAssay AID463173 (ICCB-Longwood Screening Facility, Harvard Medical School, 2010).

In all, about 52,000 compounds went through this assay and about 4,300 (8.3%) were called active. The full list was thinned out, with actives kept by preference. Values without a mark were called inactive. Cut-off read from the data, not from the text of the source: active = survival mostly below about 52% (no sharp cut-off); inactive = mostly above about 56%.

In the experiment the test system is DeltatarO mutant. The experiment is described as follows: growth inhibition of S. aureus wild type versus tarO mutant, primary screen, teichoic acid synthesis inhibitors, RN4220, OD600 (AID 463173). The settings on record: OD600, 18 h, stronger effect = lower value, screened at 18.75 µg/mL (by protocol).
For `CCCCN(CCCC)CCNC(=O)CN1C(=O)CSc2ccc(S(=O)(=O)N3CCOCC3)cc21`, the survival was 92%.

In the case of `COc1cc(C(=O)NCCOc2ccc(C)c(C)c2)cc(OC)c1OC`, the survival was 98%.

For `N/C(=N/OC(=O)c1ccccc1)c1ccccn1`, the survival is 87%.

In the case of `Cc1ccc2oc(C(=O)N(Cc3ccc(N(C)C)cc3)CC3CCCO3)c(C)c2c1` (configuration not stated), the survival is 93%.

On to `Cc1ccc(C)c(Nc2cc(C(=O)NC3CCCC3)c3ccccc3n2)c1`, for which the survival was 87%.

In the case of `O=C(NCc1ccccc1)c1nc(S(=O)(=O)Cc2ccc(F)cc2)ncc1Cl`, the survival was -6% (active).

On to `Cc1cccc(N2CCN(C(c3ccccc3)c3nnc(-c4ccccc4Cl)o3)CC2)c1C` (configuration not stated), for which the survival is 51%.

As for `Cc1ccc(NC(=O)C2CCCN(c3ncnc4onc(C)c34)C2)c(Cl)c1` (configuration not stated), the survival was 74%.

Take `COc1ccc(-c2nsc(NC(=O)c3ccccc3Br)n2)cc1`: the survival is 34% (active).

For `Cc1ccc(Cl)cc1NC(=O)c1ccc(NC(=O)N2CCSc3ncccc32)cc1`, the survival is 79%.

For `Cc1cccc(CNC(=O)CCn2c(=O)c3cccn3c3ccc(F)cc32)c1`, the survival was 92%.

`Clc1ccc(Nc2nc(-c3ccccc3)c3cc(Cl)ccc3n2)cc1`: the survival is 54%.

Take `Cc1c(NS(=O)(=O)c2cccc(C(=O)O)c2)c(=O)n(-c2ccccc2)n1C`: the survival is 67%.

For the compound `Cc1ccc2nc(N3CCN(c4cccc(Cl)c4)CC3)c(-n3nc(C)cc3C)nc2c1`, the survival was 0% (active).

Regarding `CCCCNC(=O)c1ccc2c(c1)NC(=O)C(CS(=O)(=O)Cc1ccc(C)cc1)N2` (configuration not stated), the survival is 87%.

With `CCCn1c2c(c(O)c(C(=O)Nc3ccccc3F)c1=O)CCCC2`, the survival was 93%.

`COC(=O)c1ccc(Oc2nc3c(c(=O)n(C)c(=O)n3C)n2Cc2ccc(Cl)c(Cl)c2)cc1`: the survival was 167%.

Take `COc1ccc(N2CCN(S(=O)(=O)c3ccc(CC(C)C)cc3)CC2)cc1`: the survival is 56% (active).

For `COc1ccccc1N1CCN(C(c2ccccc2)c2nnc(-c3ccccc3Cl)o2)CC1` (configuration not stated), the survival is 32% (active).

Take `CCOC(=O)c1cc(-c2ccc(F)cc2)n(CC(=O)NC2CCCCCC2)c1C`: the survival was 76%.

Regarding `CC1CCN(c2nc3c(S(=O)(=O)c4cccc(Cl)c4)nnn3c3ccsc23)CC1`, the survival is 81%.

For the compound `CN(C)c1ccc(CNC(=O)C2COc3ccccc3C2)cc1` (configuration not stated), the survival was 32% (active).

As to `CCOc1ccc(CNCCCSc2nnnn2C)cc1OC`, the survival is 74%.

For `CCN(C(=O)c1coc(=O)c2ccccc12)c1ccccc1C`, the survival is 113%.

Turning to `Cc1ccc(CNc2cc(C)nc3nc(-c4cccc(C)c4)nn23)cc1`, the survival was 124%.

`Cc1ccc(-c2nc(S(=O)(=O)c3ccc(C)cc3)c(N3CCN(c4ccccc4)CC3)o2)cc1`: the survival was 97%.

Consider `Cc1ccc(CSc2nc3ccncc3n2Cc2nc(-c3ccccc3C)oc2C)cc1`, for which the survival is -4% (active).

Take `Cc1ccc(-n2nc(C)c3c(C(F)(F)F)cc(-c4cccnc4)nc32)cc1Cl`: the survival is 53%.

`O=C(Nc1cccc(Cl)c1)c1cc(-c2ccc3c(c2)OCO3)on1`: the survival was 77%.

On to `CCNC(=O)c1ccc(NC(=O)N2CCCCc3ccccc32)cc1`, for which the survival was 102%.

As for `CCOc1ccc(C2=NC(c3cccs3)=Nc3ccc(C(C)C)cc3N2)cc1`, the survival was 58%.

On to `Cc1cc2nn(-c3ccc(F)cc3)nc2cc1NC(=O)c1ccc(OC(C)C)cc1`, for which the survival is 64%.

On to `COc1ccc(CNC(=O)COCc2cc(-c3ccc4c(c3)OCO4)on2)cc1`, for which the survival is 94%.

As for `CCc1ccc(NC(=O)C(=O)NCC(c2cccnc2)N2CCc3ccccc3C2)cc1` (configuration not stated), the survival was 64%.

Turning to `CCn1c(=O)cc(SCC(=O)Nc2cc(Cl)ccc2OC)c2ccccc21`, the survival is 67%.

As to `COc1ccccc1N1CCN(C(=O)c2cc3c(=O)oc4ccccc4c3s2)CC1`, the survival was 169%.

For `COCC(=O)Nc1nc(-c2ccccc2)cs1`, the survival is 112%.

With `Cc1c(Cl)cccc1NC(=O)CCn1nc(C)c2c(C)n(-c3ccccc3)nc2c1=O`, the survival was 92%.

Take `COc1cccc(OC)c1Cn1nnc2c(=O)[nH]c(C3CCN(C(=O)c4ccccc4)CC3)nc21`: the survival is 56%.

As for `O=C(Nc1nnc(S(=O)(=O)Nc2ccccc2)s1)c1ccccc1Cl`, the survival was 52%.

Turning to `COC(=O)c1cc(-c2ccc(OC)c(OC)c2)nc2ccccc12`, the survival is 72%.

As to `CC(C)CN1CCc2nc(N3CCN(C)CC3)ncc2C1`, the survival is 83%.

On to `COc1ccccc1C(=O)Nc1ccc(C(=O)OCc2cc(=O)n3nc(C4CC4)sc3n2)cc1`, for which the survival was 72%.

As to `Cc1cc(C)c(NS(=O)(=O)c2ccc(-c3coc(C)n3)cc2)c(C)c1`, the survival is 94%.

Turning to `CCOc1ccc2c(c1)c(=O)c(S(=O)(=O)c1ccccc1)cn2CC(=O)Nc1ccccc1OC`, the survival is 70%.

Regarding `CCc1cccc(C)c1NC(=O)Cn1nc(C)c2nn(-c3ccc(Cl)cc3)c(C)c2c1=O`, the survival is 124%.

Turning to `Cc1cc(OC(C)C(=O)N(Cc2ccc(N(C)C)cc2)Cc2ccco2)ccc1Cl` (configuration not stated), the survival is 67%.

Consider `COc1ccccc1CNC(=O)CCNS(=O)(=O)c1cccc2nsnc12`, for which the survival was 64%.

For the compound `CC1CCN(c2oc(-c3cccs3)nc2S(=O)(=O)c2ccccc2)CC1`, the survival was 35% (active).

For `CCOc1ccc(C2N3CC4(C(C)C)CN2CC(C(C)C)(C3)C4=O)cc1OC` (configuration not stated), the survival is 91%.

Turning to `COc1ccc(C(C)=O)cc1CSc1nc(NCCc2ccccc2)c2ccccc2n1`, the survival was 60%.

As for `Cc1cc(C)cc(NC(=O)CSc2cc(C)[nH]c(=O)n2)c1`, the survival is 90%.

For `Cc1cn2c(=O)cc(COC(=O)c3ccc(NC(=O)C(C)Oc4ccccc4)cc3)nc2s1` (configuration not stated), the survival is 8% (active).

For the compound `Cc1nn(-c2ccccc2)c(OC(=O)C(C)C)c1Sc1ccc(Cl)cc1`, the survival was 36% (active).

`Cc1cc(C)cc(NC(=O)Cn2c(-c3cncs3)nc3ccccc32)c1`: the survival is 37% (active).

In the case of `FC(F)(F)c1cccc(Nc2nc3nonc3nc2Nc2ccc(Cl)cc2)c1`, the survival is -16% (active).

`COc1ccccc1C(=O)Nc1ccc(C(=O)OCc2cc(=O)n3ccsc3n2)cc1`: the survival is 96%.

Consider `NS(=O)(=O)c1ccc(NC(=O)c2csnn2)cc1`, for which the survival was 80%.

`CC(C)CC(=O)n1nc(-c2cccnc2)nc1NCc1ccc(F)cc1`: the survival was 89%.

Consider `Cn1c(CNC(=O)CSc2n[nH]c(-c3ccccc3Cl)n2)nc2ccccc21`, for which the survival is 75%.

With `CCOc1ccc(Nc2c(S(=O)(=O)c3ccc(C)cc3)cnc3ccc(F)cc23)cc1`, the survival was 64%.

For `CCOC(=O)c1ccc(-c2ccc(/C=C(\C#N)C(=O)Nc3ccc(C)cc3OC)o2)cc1`, the survival is 76%.

`Cc1ccc(-c2cc3ncc(C(=O)c4cc(Cl)c(C)cc4O)cn3n2)cc1`: the survival is 84%.

On to `CCc1nn(CC(=O)NCCc2ccc(Cl)cc2)c(=O)c2cc3c(OC)cccc3n12`, for which the survival is 75%.

Turning to `CC(C)c1ccc(C(=O)CC2(O)C(=O)N(CCc3ccccc3)c3ccc(Cl)cc32)cc1` (configuration not stated), the survival was 33% (active).

Turning to `CCOC(=O)C1CCN(c2c(C(=O)c3ccc(C)cc3)cnc3ccc(F)cc23)CC1`, the survival was 2% (active).

As for `CCc1ccc(CN(Cc2ccco2)c2cnc(S(C)(=O)=O)nc2C(=O)Nc2cccc(C)c2)cc1`, the survival was 46%.

With `COc1cc(OC)c(NC(=O)c2noc3c2CSc2ccccc2-3)cc1Cl`, the survival was 69%.

Regarding `Cc1nc2c(C(=O)NC(C)c3ccccc3)cnn2c(C)c1Cc1ccccc1` (configuration not stated), the survival was 72%.

Turning to `COc1ccc(NC(=O)c2cc(-c3ccccc3F)no2)cc1`, the survival is 78%.

For the compound `Cc1nn(C(=O)c2cccc([N+](=O)[O-])c2C)c(C)c1S(=O)(=O)N1CCOCC1`, the survival was 76%.

Turning to `CN(CCCNC(=O)c1cc2c(=O)n(C)c3ccccc3c2s1)Cc1ccccc1`, the survival was 94%.

On to `Cc1cc(C)n(-c2nc(C)c(C)c(=O)n2CC(=O)Nc2cccc([N+](=O)[O-])c2)n1`, for which the survival was 52% (active).

For the compound `COc1cccc(CNC(=O)c2cc3c(s2)-c2ccccc2OC3)c1`, the survival was 42% (active).

For the compound `Cc1ccc(OCCn2c(C3CC(=O)N(Cc4ccc(F)cc4)C3)nc3ccccc32)c(C)c1` (configuration not stated), the survival was 3% (active).

For `COc1ccc(-c2cc3nccc(C4CCN(C(=O)OC(C)(C)C)CC4)n3n2)cc1`, the survival was 102%.

For `Cc1cc(C)cc(-n2c(SCC(=O)N3CCC(C)CC3)nc3c([nH]c4ccccc43)c2=O)c1`, the survival is 17% (active).

Turning to `Nc1ncc(S(=O)(=O)Nc2ccc(OC(F)(F)F)cc2)cn1`, the survival was 79%.

For `COc1cc(O)ccc1C1CC(=O)Nc2c1c(=O)nc(SCc1ccccc1C)n2C` (configuration not stated), the survival is 93%.

Take `Cc1cc(-c2nc3ncccc3o2)ccc1NC(=O)c1ccc(Cl)cc1`: the survival is 76%.

For `Cc1ccc(N2CC(NC(=O)C3CC3)CC2=O)cc1C` (configuration not stated), the survival is 94%.

As for `CC1=C(c2cccc(Cl)c2)S(=O)(=O)NC1=NCc1ccccc1C`, the survival is 99%.

In the case of `COc1ccccc1C(=O)Nc1ccccc1C(=O)OCc1cc(=O)n2ccsc2n1`, the survival was -5% (active).

Turning to `CCOCCCNC(=O)c1cc2c(=O)[nH]c3ccccc3c2n1C`, the survival was 116%.

Regarding `CCc1ccc(NC(=O)C(=O)NCC(c2cccnc2)N2CCOCC2)cc1` (configuration not stated), the survival is 89%.

Regarding `Cc1ccc(Nc2c(-c3ccccn3)nc3ccc(Br)cn23)cc1`, the survival was 72%.

Consider `CCc1ccc(NC(=O)CC2C(=O)NCCN2C(=O)c2ccccc2OC)cc1` (configuration not stated), for which the survival was 109%.

Consider `COc1ccc(-c2noc(CNS(=O)(=O)c3ccc(Br)cc3)n2)cc1OC`, for which the survival is 70%.

On to `CCOc1ccc(NC(=O)N2CCC(CN3CCC(C)CC3)CC2)cc1`, for which the survival is 117%.

For the compound `Cc1cc(C)cc(OC(=O)c2cc(-c3ccc4c(c3)OCCO4)on2)c1`, the survival is -2% (active).

In the case of `CCC(C(=O)Nc1cc(C)ccc1OC)n1nnc(C(=O)OC)c1C(=O)OC` (configuration not stated), the survival is 94%.

As for `Cc1nc2c(C(=O)NCc3ccccc3Cl)c[nH]n2c(=O)c1Cc1cccc(Cl)c1`, the survival is -16% (active).
